VACV mCherry inh = vaccinia inhibition (mCherry reporter). Vaccinia virus mCherry reporter infection, fluorescence. hit rate 0.63% among 310,000. Potency, µM (series often up to 36.5 µM), inactives show at the highest dose activity change, negative = inhibition, hits mostly inhibitors. AID 720579; calls by dose curve; tested in A549 cells; further: nearly all actives have a fitted effect of over 35% in size
LASV entry inh = Lassa virus entry inhibition | Potency, µM (titrated, usually from 37.9 µM), without a hit: at the top dose activity change, negative = inhibition, hits mostly inhibitors | hit rate 1.2% among 300,000 | AID 540256 | Lassa virus pseudotype entry inhibition, cell reporter; calls by dose curve; tested in HEK293 cells; further: nearly all actives have a fitted effect of over 50% in size
MARV entry inh = blocks Marburg virus binding to or entry into cells. Potency, µM (top dose mostly 37.8 µM), for inactives: top-dose activity change, negative = inhibition, usual class: inhibitors. hit rate 1.8% among 300,000. AID 540276. Marburg virus pseudotyped entry inhibition, cell reporter; calls by dose curve; tested in HEK293 cells
FMDV antiviral = antivirals against foot and mouth disease virus; FMDV antiviral cell-based qHTS; Potency, µM (highest dose often 57.9 µM), for inactives: at the top dose activity change, negative = inhibition, usual class: inhibitors; hit rate 1.2% among 410,000; calls by dose curve; tested in HEK293T cells; further: read-out not given here; nearly all actives have a fitted effect of over 45% in size
VACV Venus inh = vaccinia inhibition (Venus reporter) | Vaccinia virus Venus reporter expression, fluorescence | Potency, µM (doses to about 36.5 µM), without a hit: at the highest dose activity change, negative = inhibition, actives largely listed as inhibitors | hit rate 0.46% among 330,000; calls by dose curve; tested in A549 cells; further: nearly all actives have a fitted effect of over 30% in size
* hit, by the source's call; i = inactive; u = inconclusive; x = not tested or not shown; ! = repeats disagree; [ ] = dose if it differs, or a comment. Sampled rows, rich in hits. Any-hit rate of the full collection: about 3.2%. On the % scale 0 is the no-effect control and ±100 the full control effect; potency means the concentration at half of the fitted maximal effect.

SMILES	VACV mCherry inh	LASV entry inh	MARV entry inh	FMDV antiviral	VACV Venus inh
O=c1c2cc(NC(=S)NCCN3CCCCCC3)ccc2nc2n1CCCCC2	-11%	u	u	-22%	-3%
COc1ccccc1N1CCN(CC(O)COc2cccc3ccccc23)CC1 (stereo not given)	-13%	21µM*!	u	-17%	-14%
Cc1ccc(-c2cc(-c3ccccc3)cc(-c3ccccc3)[n+]2-c2ccc(C(=O)O)cc2)cc1	-9%	x	x	-16%	-17%
O=C(Nc1cccc(Cl)c1Cl)c1snnc1-c1ccccc1	x	u	u	u	-7%
Cc1cccc(NC(=O)Cc2coc3ccc4ccccc4c23)n1	i	u	6.5µM*	-5%	3%
Cc1cc(C)n(CCNC(=O)[C@H]2O[C@@H](n3ccc(=O)[nH]c3=O)[C@H](O)[C@@H]2O)n1	29%	x	x	-11%	11%
Cc1ccc(S(=O)(=O)NCc2ccc(C(=O)N3CCN(c4ccccn4)CC3)cc2)cc1	-26%	-24%	u	u	-25%
Cc1cccc(C(=O)N=c2c(C#N)cc3c(=O)n4cccc(C)c4nc3n2Cc2ccco2)c1	-11%	3%	14µM*!	6%	-12%
C=CCN1C(=O)CSc2ccc(C(=O)NCCC3=CCCCC3)cc21	x	7.3µM*	u	u	x
CCCCCCC(=O)Cc1cc(OC)c(OC)cc1C=C(C(C)=O)C(=O)OC	x	x	-11%[14.2 µM]	x	x
Cn1c(=O)c2cc(C(=O)NCCCN3CCN(c4ccc(F)cc4)CC3)sc2c2ccccc21	u	13%[46.1 µM]	2%[46.1 µM]	u	u
FC(F)(F)COc1nc(N2CCOCC2)nc(N(c2ccccc2)c2ccccc2)n1	u	u	13µM*	u	u
O=C(O)c1cc(/C=C/c2ccc(N3CCOCC3)cc2)nc2ccccc12	i	u	u	10µM*	-1%
COc1ccc(NS(=O)(=O)c2ccc(NC(=O)Cc3cccs3)cc2)cc1	u	u	u	-27%	-30%
Cc1ccc(C)c(-n2c3nc(=O)[nH]c(=O)c-3cc3cc([N+](=O)[O-])ccc32)c1	-21%	3.2µM*	u	28µM*	-8%
O=C(NCCSc1ccccc1)c1ccc(Br)cc1	-13%	13µM*	u	-11%	-14%
O=C(Cn1ncc2c3ccccc3n(Cc3ccc(F)cc3)c2c1=O)N1CCN(c2ncccn2)CC1	-30%	u	u	u	-21%
CC(C)CCNC(=O)[C@@H](c1ccccc1)N1Cc2ccccc2C1=O	-2%	1%[46.1 µM]	8%[46.1 µM]	43%	0%
CCC(=O)N1c2ccc(S(=O)(=O)N3CCCCCC3)cc2CC1C (stereo not given)	2%	13%[46.1 µM]	9%[46.1 µM]	21%	4%
COc1ccc(CC(N)c2csc(NC(=O)Nc3cccc(C(F)(F)F)c3)n2)cc1 (stereo not given)	u	x	x	-15%	14µM*
CC(NC(=O)C1CCOCC1)c1nnc2n1CCN(Cc1cc3c(cc1Cl)OCO3)CC2 (stereo not given)	0%	x	x	-12%	-21%
Cc1ccc2nc(NS(=O)(=O)c3ccc(Cl)cc3)c(Nc3ccc(C(=O)O)cc3)nc2c1	-5%	14%[46.1 µM]	x	-17%	13%
Cc1cc(C(C)(C)C)cc(C)c1Cn1c2[n+](c3ccc(C(F)(F)F)cc31)CCCCC2	i	13µM*	u	28µM*	-6%
Cc1ccc(NC(=O)CN2C(=O)C(c3ccc(F)cc3)=NC23CCCCC3)c(C)c1	-16%	1%[46.1 µM]	-13%[46.1 µM]	10%	-12%
Cc1ccc2nc(NC(=O)c3ccccc3F)sc2c1	i	u	u	-15%	-13%
SMILES	VACV mCherry inh	LASV entry inh	MARV entry inh	FMDV antiviral	VACV Venus inh
O=C(Nc1nc2ccccc2[nH]1)c1ccc(Cl)cc1	-31%	2.5µM*	u	-71%	-24%
Cc1ccc(S(=O)(=O)c2cc3cc(Br)ccc3oc2=O)cc1	i	-26%	-7%	u	-15%
CC(C)CC(=O)NC(NC(=S)Nc1cccc2cccnc12)C(Cl)(Cl)Cl (stereo not given)	x	u	14µM*	-9%	u
O=c1c2ccccc2nc(SCc2cn3ccsc3n2)n1-c1ccc(F)cc1	x	11µM*	u	u	u
Cc1ccc2nc(-c3ccccn3)[nH]c2c1	-11%	6.3µM*	u	-39%	-7%
CCCNC(=O)C1(C)CCN(C(=O)c2oc3ccccc3c2C)C1 (stereo not given)	27%	x	x	-23%	7%
CCOc1ccc(N(CC)S(=O)(=O)N2CCCC(C(=O)NCCc3ccccc3OC)C2)cc1 (stereo not given)	-6%	u	x	u	-10%
c1ccc(N(c2ccccc2)c2nc(N3CCOCC3)nc(N3CCOCC3)n2)cc1	x	x	1%	x	x
NC(=O)c1ccc(N2CCN(S(=O)(=O)c3cccs3)CC2)c([N+](=O)[O-])c1	x	x	x	20µM*	x
CCOC(=O)N1CCN(C(=O)CN(Cc2ccc(Cl)cc2)S(C)(=O)=O)CC1	x	-12%	16%	-18%	-8%
CC1CN(CCCCSc2ccccc2)CC(C)O1 (stereo not given)	x	x	x	2%	x
COc1cccc(CNC(=O)CCC2CCCN(C(=O)c3cc4ccccc4o3)C2)c1 (stereo not given)	-19%	u	11µM*	2%	-20%
CC(C)C[C@H]1CN=C(Nc2ccccc2)N1CC1CCC(C(C)(C)C)CC1 (stereo not given in full)	28µM*	x	x	u	u
COc1ccc(-c2nn(-c3ccccc3)cc2/C=N/O)cc1	x	x	x	14µM*	x
C=C1C(O)[C@@H]2O[C@]3(CC[C@H](/C=C/C(C)[C@@H]4CC(C)=CC5(O[C@H](C[C@@](C)(O)CO)CCC5O)O4)O3)CC[C@H]2O[C@@H]1C(O)CC(C)[C@H]1OC2(CCCCO2)CCC1C (stereo not given in full)	u	x	x	-14%	10µM*
COc1ccc(N(C)S(=O)(=O)c2cccc(C(=O)Nc3nc4ccccc4[nH]3)c2)cc1	-25%	u	u	u	u
COC(=O)c1[nH]c2ccccc2c1NC(=O)CN1CCCCCC1	-23%	u	0%[46.1 µM]	-7%	-15%
CSc1ncc(CN2CCCCC2C(=O)Nc2ccc(Oc3ccccc3)nc2)cn1 (stereo not given)	-14%	-5%	5.6µM*	-16%	-12%
COC(=O)Cc1ccc2sc(-c3ccccc3)nc2c1	-10%	u	8.2µM*	-70%	-10%
OCCN1CCN(CC(O)COC(c2ccc(F)cc2)c2ccc(F)cc2)CC1 (stereo not given)	i	u	2µM*	-2%	-6%
CCOc1ccc(OCc2ccc(C(=O)N/N=C(\C)c3ccccn3)cc2)cc1	1.8µM*	11µM*	7.9µM*	-18%	u
CCN1CCN(c2ccc(S(=O)(=O)N3CCCCC3)cc2NC(=O)/C=C/c2ccc([N+](=O)[O-])cc2)CC1	u	-15%	u	u	-13%
CN[C@@H](C)[C@H](O)c1ccccc1	-11%	x	11µM*	-7%	0%
CC1(C(=O)NS(=O)(=O)c2cccs2)CCN1C(=O)CC1CCCCC1 (stereo not given)	-2%	x	x	-22%	-5%
CCN(CC)S(=O)(=O)c1ccc(N2CCN(CCOc3ccc(OC)cc3)CC2)nc1	u	-20%[46.1 µM]	11µM*	9%	-13%
CN(C)c1ccc(CC2CCc3ccccc32)cc1 (stereo not given)	-9%	x	x	x	-23%
